Experimental data taken from PubChem BioAssay.
Calls of active or inactive are those of the source.

Legend:
[1] = small molecules captured by biotinylated probe aFSTL3 – biochemical, small-molecule microarray, fluorescence 635/667, stem cell growth factor project, primary screen (AID 1064); settings: higher = more signal;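 further: measures binding of the biotinylated anti-FSTL3 antibody to printed compounds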
[2] = binders from COS7 lysate, DM2A8 probe, primary screen, torsin A project, cell lysate, small-molecule microarray, fluorescence 635/667 (AID 1065); settings: higher = more signal, COS7 lysate expressing mutant human TOR1A
[3] = small molecules captured by biotinylated probe aFGF2 – biochemical, small-molecule microarray, fluorescence 635/667, stem cell growth factor project, primary screen (AID 1067); settings: higher = more signal;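 further: measures binding of biotinylated aFGF2 protein to printed compounds on slides; z-score merges feature fluorescence and signal-to-noise across triplicate slides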
[4] = small molecules captured by biotinylated probe aFGF10 – biochemical, small-molecule microarray, fluorescence 635/667, stem cell growth factor project, primary screen (AID 1071); settings: higher = more signal;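 further: score merges 667 nm spot intensity and signal to noise from triplicate slides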
[5] = target: Neurogenic locus notch homolog protein 2 (Homo sapiens) (UniProt Q04721); experiment: small molecules binding Notch2 protein – biochemical, small-molecule microarray, 635 nm fluorescence, stem cell growth factors, primary screen (AID 1073); settings: higher = more signal
Chain of Neurogenic locus notch homolog protein 2 (Homo sapiens) (Q04721 whole entry, looked up, canonical isoform): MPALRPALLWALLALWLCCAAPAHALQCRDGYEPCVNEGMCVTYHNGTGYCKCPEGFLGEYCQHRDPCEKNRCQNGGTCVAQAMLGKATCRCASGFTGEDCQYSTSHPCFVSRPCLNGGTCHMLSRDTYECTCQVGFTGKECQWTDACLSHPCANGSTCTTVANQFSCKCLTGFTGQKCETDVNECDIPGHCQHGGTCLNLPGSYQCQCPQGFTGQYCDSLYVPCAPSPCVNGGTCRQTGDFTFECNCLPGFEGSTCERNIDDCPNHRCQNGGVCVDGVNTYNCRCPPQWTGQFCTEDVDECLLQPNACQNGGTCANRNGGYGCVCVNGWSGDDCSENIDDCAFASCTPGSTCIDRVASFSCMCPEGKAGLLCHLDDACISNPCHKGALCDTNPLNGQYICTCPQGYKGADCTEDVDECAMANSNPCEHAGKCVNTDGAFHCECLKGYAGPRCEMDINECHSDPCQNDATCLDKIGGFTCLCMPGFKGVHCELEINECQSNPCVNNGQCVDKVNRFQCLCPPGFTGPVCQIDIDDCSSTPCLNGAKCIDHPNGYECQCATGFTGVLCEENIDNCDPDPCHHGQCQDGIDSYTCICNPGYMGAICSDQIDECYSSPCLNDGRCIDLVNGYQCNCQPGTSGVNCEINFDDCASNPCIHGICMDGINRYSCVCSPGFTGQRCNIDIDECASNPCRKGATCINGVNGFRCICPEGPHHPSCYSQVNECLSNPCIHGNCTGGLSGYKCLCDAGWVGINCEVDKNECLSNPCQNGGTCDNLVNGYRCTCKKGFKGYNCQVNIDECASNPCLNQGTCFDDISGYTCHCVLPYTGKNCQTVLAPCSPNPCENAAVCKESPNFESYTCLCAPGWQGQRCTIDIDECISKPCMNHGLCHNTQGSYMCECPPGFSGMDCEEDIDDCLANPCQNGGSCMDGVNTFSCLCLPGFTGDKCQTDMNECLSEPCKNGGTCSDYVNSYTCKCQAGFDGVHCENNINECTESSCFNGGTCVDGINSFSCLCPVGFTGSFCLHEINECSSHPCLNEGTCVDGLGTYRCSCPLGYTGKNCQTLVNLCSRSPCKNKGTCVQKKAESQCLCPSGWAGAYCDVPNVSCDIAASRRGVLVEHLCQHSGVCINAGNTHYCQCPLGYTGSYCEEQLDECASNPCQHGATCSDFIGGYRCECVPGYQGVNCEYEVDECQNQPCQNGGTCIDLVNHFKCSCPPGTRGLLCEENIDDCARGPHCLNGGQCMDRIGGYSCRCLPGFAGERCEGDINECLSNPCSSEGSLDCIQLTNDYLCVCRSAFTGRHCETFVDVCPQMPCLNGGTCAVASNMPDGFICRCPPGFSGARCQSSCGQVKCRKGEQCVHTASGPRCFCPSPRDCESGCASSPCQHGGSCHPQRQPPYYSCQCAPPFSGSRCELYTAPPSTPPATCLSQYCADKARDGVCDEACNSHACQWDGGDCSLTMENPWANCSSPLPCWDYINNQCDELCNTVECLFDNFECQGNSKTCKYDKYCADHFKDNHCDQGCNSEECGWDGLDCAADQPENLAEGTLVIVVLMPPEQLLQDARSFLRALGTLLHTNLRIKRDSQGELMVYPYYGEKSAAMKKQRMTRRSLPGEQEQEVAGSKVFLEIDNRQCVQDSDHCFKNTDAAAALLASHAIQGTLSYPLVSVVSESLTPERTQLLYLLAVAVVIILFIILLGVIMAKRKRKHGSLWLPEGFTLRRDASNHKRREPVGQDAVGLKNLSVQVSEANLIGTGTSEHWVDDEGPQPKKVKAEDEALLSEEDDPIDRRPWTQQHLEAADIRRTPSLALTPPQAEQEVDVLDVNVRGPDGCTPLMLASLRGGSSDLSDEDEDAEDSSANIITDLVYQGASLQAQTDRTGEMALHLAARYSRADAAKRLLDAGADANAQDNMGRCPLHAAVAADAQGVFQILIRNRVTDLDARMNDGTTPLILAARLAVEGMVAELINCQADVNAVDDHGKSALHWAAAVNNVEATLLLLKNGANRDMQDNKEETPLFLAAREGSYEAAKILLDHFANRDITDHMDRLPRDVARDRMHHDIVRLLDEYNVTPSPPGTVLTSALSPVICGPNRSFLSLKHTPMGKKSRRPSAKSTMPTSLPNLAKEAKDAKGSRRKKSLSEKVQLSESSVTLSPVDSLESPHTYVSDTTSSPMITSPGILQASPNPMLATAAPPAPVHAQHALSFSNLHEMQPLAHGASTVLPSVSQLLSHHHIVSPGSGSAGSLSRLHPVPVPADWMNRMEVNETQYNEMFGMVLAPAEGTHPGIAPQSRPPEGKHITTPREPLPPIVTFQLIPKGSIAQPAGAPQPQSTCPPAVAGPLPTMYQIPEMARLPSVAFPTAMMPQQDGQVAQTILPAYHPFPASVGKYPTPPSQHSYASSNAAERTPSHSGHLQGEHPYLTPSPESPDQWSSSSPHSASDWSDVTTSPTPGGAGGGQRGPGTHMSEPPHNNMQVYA

[6] = target: Pro-neuregulin-1, membrane-bound isoform (Homo sapiens) (UniProt Q02297); experiment: small molecules binding neuregulin-1 protein – biochemical, small-molecule microarray, fluorescence 635/667, psychiatric disease protein project, primary screen (AID 1075); settings: NRG1 binding, 635 nm fluorescence, higher = more signal;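 further: score combines 667 nm spot fluorescence with signal to noise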
Chain of Pro-neuregulin-1, membrane-bound isoform (Homo sapiens) (Q02297 whole entry, looked up, the tested form may be a part, canonical isoform): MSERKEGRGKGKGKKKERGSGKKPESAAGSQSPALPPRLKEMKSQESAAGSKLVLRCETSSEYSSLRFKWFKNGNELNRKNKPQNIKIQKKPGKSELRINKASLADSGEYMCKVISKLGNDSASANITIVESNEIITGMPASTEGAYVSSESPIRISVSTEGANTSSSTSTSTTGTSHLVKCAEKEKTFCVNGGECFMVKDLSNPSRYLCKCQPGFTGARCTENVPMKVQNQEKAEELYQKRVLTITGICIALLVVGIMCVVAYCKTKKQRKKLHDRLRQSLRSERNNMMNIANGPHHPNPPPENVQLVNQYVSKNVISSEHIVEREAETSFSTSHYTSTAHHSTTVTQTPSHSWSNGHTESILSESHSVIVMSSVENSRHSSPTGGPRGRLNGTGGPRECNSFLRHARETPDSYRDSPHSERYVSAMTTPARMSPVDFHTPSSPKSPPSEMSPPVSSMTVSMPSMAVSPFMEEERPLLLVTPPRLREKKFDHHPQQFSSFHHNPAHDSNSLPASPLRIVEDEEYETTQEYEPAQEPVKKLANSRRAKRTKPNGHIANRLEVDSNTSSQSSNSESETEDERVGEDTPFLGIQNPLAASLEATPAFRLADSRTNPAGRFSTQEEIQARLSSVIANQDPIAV

[7] = tested on: Neuregulin-1 EGF-like domain; experiment: small molecules binding NRG1 EGF domain – biochemical, small-molecule microarray, 635 nm fluorescence, primary screen (AID 1081); settings: higher = more signal;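 further: binding of the protein to compounds printed on small-molecule microarray slides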
[8] = FRG1 expression reporter modulators in myotubes – cell-based, C2C12 myotubes, firefly/Renilla luciferase, luminescence, FRG1 inhibition for FSHD, primary screen (AID 1084); settings: FRG1 promoter luciferase, higher = more signal, called active from +8 up or from −8 down
[9] = small molecules captured by biotinylated probe aFST – biochemical, small-molecule microarray, fluorescence 635/667, stem cell growth factor project, primary screen (AID 1086); settings: higher = more signal;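 further: score merges 667 nm fluorescence with signal-to-noise of each printed compound spot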
[10] = binders of probe aHhip on microarray, primary screen, stem cell growth factor project, biochemical, small-molecule microarray, fluorescence 635/667 (AID 1087); settings: higher = more signal;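 further: score merges spot fluorescence at 667nm with spot signal to noise ratio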

Row | Compound | composite z-score [1] | composite z-score [2] | composite z-score [3] | composite z-score [4] | composite z-score [5] | composite z-score [6] | composite z-score [7] | z-score [8] | composite z-score [9] | composite z-score [10]
1 | C=C[C@@H](CO)NS(=O)(=O)c1ccc(Br)cc1 | 0.265 | -0.066 | -0.22 | -0.426 | -1.14 | -0.361 | -0.14 | -1.84 (inactive) | -0.257 | -0.156
2 | COC(=O)C(CC#Cc1ccc2c(c1)[C@]1(C(=O)N2)[C@H](c2ccc(OCCO)cc2)N2[C@H](c3ccccc3)[C@H](c3ccccc3)OC(=O)[C@H]2[C@@H]1C(N)=O)C(=O)OC | 0.0757 | 0.268 | 0.187 | 0.489 | 0.0619 | 1.26 | 1.17 | 2.1 (inactive) | -0.0778 | 0.0826
3 | COC(=O)[C@@]1(Cc2ccc(F)cc2)[C@H]2c3cc(C(=O)N4CCCC4)n(CCc4c[nH]c5cc(F)ccc45)c3C[C@H]2CN1C(=O)c1ccccc1 | 0.198 | 0.197 | 0.289 | 0.634 | 1.68 | 2.01 | 1.35 | 0.53 (inactive) | 1.69 | 0.281
4 | O=C1OC[C@@H](c2ccccc2)n2cc(/C=C/c3ccccc3)cc21 | 0.0087 | -0.382 | -0.178 | -0.162 | -0.924 | 0.895 | 0.132 | -0.144 (inactive) | -0.503 | -0.306
5 | O=C1C2C=CC(C(O)C3CC=CCC3)N(Nc3ccc([N+](=O)[O-])cc3)C2C(=O)N1c1ccccc1 (stereo not given) | 1.47 | 1.28 | 0.428 | 1.14 | 1.54 | 1.61 | 1.26 | -1.06 (inactive) | 2.28 | 0.0729
6 | C=CCC(OC(C)=O)[C@@H]1[C@@H](N(Cc2ccc(-c3ccccc3)cc2)C(=O)Cc2ccc(OC)cc2)c2cc(OCCCO)ccc2N1C(=O)Cc1ccc(OC)cc1 (stereo not given in full) | 0.169 | 0.414 | -0.0363 | 0.479 | -0.076 | 0.851 | 0.0142 | -1.5 (inactive) | 0.195 | 0.411
7 | CCc1cccc(NC(=O)O[C@H]2[C@H](OC(=O)Nc3ccccc3-c3ccccc3)[C@H](OC(=O)Nc3ccccc3-c3ccccc3)[C@@H](OC)O[C@@H]2CO)c1 | -0.189 | 0.42 | 0.155 | 0.576 | 1.54 | 1.48 | 1.11 | -0.714 (inactive) | 1.14 | -0.214
8 | CC(C)(C)OC(=O)CC[C@@]1(C(=O)N2CCOCC2)N=C(c2ccc(OCCCO)cc2)O[C@@H]1c1ccccc1CN=[N+]=[N-] | 0.12 | 0.161 | 0.254 | 0.674 | 1.1 | 1.88 | 1.31 | 3.86 (inactive) | 0.694 | 0.186
9 | C=CCNC(=O)[C@@H]1[C@H]2C(=O)O[C@H](c3ccccc3)[C@H](c3ccccc3)N2[C@H](c2ccc(OCCO)cc2)[C@@]12C(=O)N(C(=O)OCCOC)c1ccccc12 | -0.156 | 1.08 | 0.0021 | 0.591 | 0.964 | 1.05 | 1.25 | 0.0023 (inactive) | 0.954 | 0.0053
10 | COc1ccc(CCNC(=O)[C@@]2(C)c3ccccc3C(=O)N(Cc3ccc(OC(F)(F)F)cc3)[C@H]2c2ccc(CO)cc2)cc1 | -1.45 | 0.197 | -0.0211 | 0.0093 | 0.484 | 0.41 | 1.12 | -4.33 (inactive) | 0.122 | -0.679
11 | NCCCCCCNC(=O)[C@@H]1C[C@@H]2C(=O)NCC(=O)N2[C@@H]1c1cccc(OCCO)c1 | 0.403 | 0.641 | 0.047 | 0.847 | 1.2 | 0.982 | 1.22 | 0.726 (inactive) | 0.543 | 0.385
12 | [N-]=[N+]=NCc1ccccc1[C@H]1OC(c2ccc(OCCCO)cc2)=N[C@@]1(Cc1ccccc1N=[N+]=[N-])C(=O)O | 0.377 | 1.08 | 0.0997 | 0.503 | 1.37 | 1.21 | 1.24 | 4.15 (inactive) | 0.632 | 0.0623
13 | COCCOC(=O)N1C(=O)[C@@]2(c3cc(C#CCC(C(=O)OC)C(=O)OC)ccc31)[C@H](C(=O)N1CCc3cc(OC)c(OC)cc3C1)[C@H]1C(=O)O[C@H](c3ccccc3)[C@H](c3ccccc3)N1[C@@H]2c1ccccc1OCCO | -0.308 | 0.399 | -0.0608 | 0.375 | 1.44 | 0.875 | 1.22 | -0.223 (inactive) | 0.651 | -0.204
14 | CCCCN1CC=CC23O[C@@H]4/C=C\CCCOC(=O)C4[C@H]2C(=O)N(CCCCCCO)[C@@H]3C1=O (stereo not given in full) | 0.179 | -0.619 | -0.144 | -0.785 | -0.868 | 2.04 | 1.15 | -1.38 (inactive) | -1.09 | -0.0994
15 | COc1ccc([Si](C)(C)[C@H]2[C@H](CC(=O)N(CCO)Cc3ccccc3)O[C@@]3(C(=O)N(c4ccccc4)c4ccccc43)[C@@H]2C)cc1 | -0.249 | -0.182 | -0.0261 | 0.638 | 0.199 | 0.951 | 0.46 | -1.91 (inactive) | 0.294 | -0.0581
16 | C=CCNC(=O)[C@H]1[C@@H]2C(=O)O[C@@H](c3ccccc3)[C@@H](c3ccccc3)N2[C@@H](c2ccc(O)cc2)[C@]12C(=O)Nc1ccc(C#CCC(C(=O)OC)C(=O)OC)cc12 | -0.102 | -0.0975 | -0.0878 | 0.0813 | 0.136 | 0.0652 | 1.19 | -0.32 (inactive) | 0.0765 | -0.261

Row | Compound | composite z-score [1] | composite z-score [2] | composite z-score [3] | composite z-score [4] | composite z-score [5] | composite z-score [6] | composite z-score [7] | z-score [8] | composite z-score [9] | composite z-score [10]
17 | CN1C(=O)C2C(C1=O)C1C=C(CCCO)C2C(C2CC2)N1C (stereo not given) | 0.227 | -0.144 | 0.078 | 0.333 | 0.196 | 0.496 | 0.625 | -0.818 (inactive) | -0.196 | -0.385
18 | COC(=O)[C@@]1(Cc2ccccc2)[C@H]2c3cc(C(=O)N(C)C)n(Cc4nc5ccccc5[nH]4)c3C[C@H]2CN1C(=O)c1ccccc1 | 1.1 | 1.08 | 0.214 | 0.572 | 1.77 | 2.12 | 1.33 | -1.3 (inactive) | 1.37 | -0.315
19 | COCCOC(=O)N1C(=O)[C@@]2(c3cc(C#CCNC(N)=O)ccc31)[C@H](c1ccc(O)cc1)N1[C@H](c3ccccc3)[C@H](c3ccccc3)OC(=O)[C@H]1[C@@H]2C(=O)N1CCc2cc(OC)c(OC)cc2C1 | 0.141 | 0.0344 | 0.0525 | 0.67 | 1.07 | 1.06 | 0.786 | 0.411 (inactive) | 0.39 | -0.0427
20 | O=C1N(Cc2ccccc2)c2ccccc2C[C@@]12N=C(c1ccc(OCCCO)cc1)O[C@H]2c1ccccc1 | -0.0448 | 0.0182 | -0.0129 | 0.311 | 0.18 | 0.909 | 1.14 | -2.64 (inactive) | -0.238 | -0.0925
21 | COC(=O)C(CC#Cc1ccc2c(c1)[C@]1(C(=O)N2)[C@H](C(=O)N2CCCCCCC2)[C@H]2C(=O)O[C@H](c3ccccc3)[C@H](c3ccccc3)N2[C@@H]1c1ccc(OCCO)cc1)C(=O)OC | 3.58 | 2.87 | 0.941 | 1.37 | 1.75 | 2.94 | 1.33 | 1.91 (inactive) | 3.35 | 2.77
22 | O=C1C2C=CC(C(O)C3CCCCC3)N(Nc3ccccc3F)C2C(=O)N1c1ccccc1 (stereo not given) | 0.967 | 0.619 | 0.257 | 0.682 | 1.66 | 1.93 | 1.31 | -0.227 (inactive) | 1.55 | -0.0617
23 | COCCOC(=O)N1C(=O)[C@@]2(c3cc(C#CCNC(N)=O)ccc31)[C@H](c1ccccc1OCCO)N1[C@H](c3ccccc3)[C@H](c3ccccc3)OC(=O)[C@H]1[C@@H]2C(=O)N1CCCCCCC1 | 1.63 | 0.646 | 0.0495 | 0.57 | 0.725 | 0.665 | 1.1 | 0.515 (inactive) | 1.29 | 1
24 | [N-]=[N+]=Nc1ccccc1C[C@@]1(C(=O)NCc2ccccc2)N=C(c2ccc(OCCCO)cc2)O[C@@H]1c1ccccc1 | 0.584 | 0.405 | 0.0421 | 1.05 | 1.46 | 0.794 | 0.747 | -2.86 (inactive) | 0.838 | -0.0296
25 | CC(C)c1ccc(NN2C(C(O)C3=C[C@H]4C[C@@H](C3)C4(C)C)C=CC3C(=O)N(c4ccccc4)C(=O)C32)cc1 (stereo not given in full) | 0.481 | 0.357 | 0.0301 | 0.605 | 1.16 | 1.74 | 0.885 | -1.01 (inactive) | 0.907 | -0.302
26 | COc1cccc(C)c1NC(=O)O[C@H]1[C@H](OC(=O)Nc2ccccc2)[C@@H](OC(=O)Nc2ccccc2)[C@@H](OC)O[C@@H]1CO | -0.0439 | 0.639 | 0.0811 | 1.06 | 1.48 | 1.81 | 1.46 | 0.91 (inactive) | 0.837 | 0.149
27 | CO[C@H]1O[C@H](CO)[C@@H](OC(=O)CCc2ccccc2)[C@@H]2OC(=O)[C@@H](Cc3ccc4ccccc4c3)C/C=C/C[C@H](Cc3ccc4ccccc4c3)C(=O)O[C@@H]12 | -0.129 | 0.693 | -0.179 | -0.0304 | -0.641 | 0.617 | -0.127 | -1.72 (inactive) | -0.354 | -0.0994
28 | CN(C)CCCCCCNC(=O)[C@@H]1C[C@@H]2C(=O)N[C@@H](CCCC[N+](C)(C)C)C(=O)N2[C@@H]1c1cccc(OCCO)c1 | 0.516 | 0.869 | -0.0707 | -0.431 | -0.558 | -0.538 | 0.801 | 3.98 (inactive) | -0.516 | -0.333
29 | CC(=O)NCCCC[C@@H]1NC(=O)[C@H]2C[C@@H](C(=O)O)[C@@H](c3cccc(OCCO)c3)N2C1=O | -0.318 | 1.1 | 0.0761 | 0.841 | 1.15 | 1.14 | 1.18 | 0.618 (inactive) | 0.491 | -0.0862
30 | CCCCC=C[C@@H](NC(=O)C(C)(C)C)c1ccccc1 | 0.0905 | 0.161 | 0.0775 | 0.57 | 1.5 | 1.07 | 0.357 | -0.751 (inactive) | 0.553 | 0.388
31 | C=CC[C@H](OC(=O)Nc1ccc(SC)cc1)c1ccc(O)c(F)c1 | 0.57 | 0.274 | -0.102 | -0.575 | -1.19 | 0.659 | 1.07 | 8.09 (active) | -0.512 | -0.156
32 | CC(C)N1C(=O)[C@@]2(Cc3ccccc31)c1ccccc1C(=O)N(Cc1ccccc1)[C@H]2c1ccc(CO)cc1 | -0.244 | -0.164 | -0.204 | -0.125 | -0.291 | 0.251 | 0.322 | -0.0076 (inactive) | -0.0754 | -0.391
